Luciferase inh – Photinus pyralis luciferase inhibition; 2.5% of 76,000 active; P08659; purified P. pyralis luciferase, luminescence, biochemical; AID 1347043; Potency, µM (series often up to 115 µM), actives largely listed as inhibitors; also: nearly all actives have a fitted effect of over 65% in size
Target sequence (P08659 whole entry, looked up): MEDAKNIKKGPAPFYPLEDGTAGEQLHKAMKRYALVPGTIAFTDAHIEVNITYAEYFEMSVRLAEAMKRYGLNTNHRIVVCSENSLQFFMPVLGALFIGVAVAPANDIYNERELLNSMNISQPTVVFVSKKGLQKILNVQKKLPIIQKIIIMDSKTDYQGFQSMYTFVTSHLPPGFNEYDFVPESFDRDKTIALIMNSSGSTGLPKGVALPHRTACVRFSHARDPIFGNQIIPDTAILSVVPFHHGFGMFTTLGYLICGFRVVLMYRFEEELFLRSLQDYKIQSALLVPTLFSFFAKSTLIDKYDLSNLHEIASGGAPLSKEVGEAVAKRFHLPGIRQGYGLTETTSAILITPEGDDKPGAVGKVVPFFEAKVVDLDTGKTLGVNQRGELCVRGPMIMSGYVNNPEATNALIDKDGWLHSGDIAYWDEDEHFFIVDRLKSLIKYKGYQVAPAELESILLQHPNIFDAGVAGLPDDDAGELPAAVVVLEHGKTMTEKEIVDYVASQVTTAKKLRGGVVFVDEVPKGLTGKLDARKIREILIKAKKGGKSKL
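Inhibitors were tested against purified firefly luciferase in a biochemical, low-substrate format (both substrates at 10uM) and luminescence measured with a CCD imager.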
HEK cytotox – kills HEK 293 cells | 6.6% of 94,000 active | Potency, µM (titrated, usually from 115 µM), without a hit: at the top dose activity change, negative = cytotoxicity, hits mostly inhibitors | HEK 293 viability, ATP luminescence (CellTiter-Glo), 48-72 h | AID 1345083; also: nearly all actives have a fitted effect of over 60% in size
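ATP-coupled CellTiter-Glo luminescence served as viability read-out, recorded 10 min after reagent addition at room temperature. HEK 293 cells, 250 cells/well, had been incubated with pintool-transferred compound for 48 or 72 hr at 37 degree Celsius.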
SNCA expr inhib – inhibitors of alpha-synuclein (SNCA) gene expression. HEK-293 SNCA-luciferase knock-in, luminescence, 24 h. Potency, µM (highest dose often 57.2 µM), without a hit: at the highest dose activity change, negative = inhibition, hits mostly inhibitors. 0.17% of 140,000 active;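 also: plate controls were DMSO cells for no effect and cell-free wells for full effect; nearly all actives have a fitted effect of over 45% in size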
SNCA viab count – cell viability loss counter-screen. HEK-293-SNCA-luc viability, GF-AFC fluorescence, 24 h. AID 1671193. 0.12% of 150,000 active. Potency, µM (top dose mostly 57.1 µM), for inactives: at the highest dose activity change, negative = cytotoxicity, most hits filed as cytotoxic;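 also: 0% = DMSO-treated cells and -100% = medium-only wells without cells; nearly all actives have a fitted effect of over 30% in size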
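HEK-293-SNCA-luc cells (1500/well) plated 24 h, then exposed 24 h to a dilution series; GF-AFC added 30 min at 37C, fluorescence 405/540 nm; normalised to medium-only and DMSO wells, Hill fit.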
hNpr1 antagonist – antagonists of human natriuretic peptide receptor Npr1; 1.6% of 76,000 active; HEK293 hNpr1 GloSensor cGMP, ANP-stimulated luminescence; P16066; AID 1347048; Potency, µM (doses to about 46.3 µM), without a hit: at the top dose activity change, negative = inhibition, hits mostly inhibitors; calls by dose curve; also: nearly all actives have a fitted effect of over 60% in size
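HEK293 cells stably expressing human Npr1 and cGMP GloSensor pGS-40F, loaded 2 h with 2% GloSensor reagent, given compound 30 min at room temperature. Luminescence read before and 20 min after 0.1 nM hNppA.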
3T3 cytotox – cytotoxic compounds in NIH 3T3 cells | NIH 3T3 viability, CellTiter-Glo ATP luminescence, 48-72 h | Potency, µM (top dose mostly 96.7 µM), for inactives: at the highest dose activity change, negative = cytotoxicity, hits mostly inhibitors | 4.3% of 94,000 active; also: nearly all actives have a fitted effect of over 55% in size
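First NIH 3T3 cells are plated at 400 cells/well; next compound is pinned in; then plates incubate 48 or 72 hr at 37 °C; finally CellTiter-Glo is added and luminescence read after 10 min.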
Active calls of the source: *; i = inactive; ? = inconclusive; / = no result given; [ ] = remark or other dose. An excerpt weighted towards active compounds, which were near 7.4% of everything screened. Unless noted, calls follow the shape of the dose curve; as a rule, active = well fitted curve in the direction sought with a large enough effect; inconclusive = small, poorly fitted or top-dose-only effect, or another doubt; inactive = no such curve, though single readings can be large; an effect the other way counts as inactive or inconclusive. Unless noted, % is scaled to controls: 0 for no effect and ±100 for the full control effect; potency is read from the fitted curve at half-maximal effect.

SMILES	Luciferase inh	HEK cytotox	SNCA expr inhib	SNCA viab count	hNpr1 antagonist	3T3 cytotox
CN(C)c1nccnc1OC1CCN(C(=O)C2CCOCC2)C1 (stereo not given)	i	9%	51%	-12%	1%	i
COc1cccc(-c2cn3cc(C(=O)N4CCOCC4)nc3s2)c1	/	-14%	13µM*	?	/	-27%
Cc1nnc2ccc(N3CCCN(C(=O)c4ccc(Cl)cc4)CC3)nn12	/	1%	/	/	/	-22%
Cc1cccc(-c2nc3ccc(C(=O)NC4CCCCCC4)cc3o2)n1	/	79µM*	46%[87.6 µM]	-16%[87.6 µM]	/	?
Cn1ncc2c(C(=O)Nc3ccccc3Cl)cc(-c3cccc(F)c3)nc21	/	?	/	/	/	-12%
CCn1cc(S(=O)(=O)N2CCCC(Cc3nncn3CC3CC3)C2)cn1 (stereo not given)	i	0%	-8%	-19%	7%	2%
Cn1cc(CN2C[C@@H](F)[C@@H](OCc3nc4ccccc4[nH]3)C2)c2ccccc21	i	100µM*	14%[87.6 µM]	-7%[87.6 µM]	-4%[70.6 µM]	?
CCc1nnc(NC(=O)c2nc(S(=O)(=O)Cc3cccc(C)c3)ncc2Cl)s1	/	/	?	20µM*	/	/
Cc1cc(OC2CN(Cc3ccnn3C)C2)ccc1F	i	?	5%[87.6 µM]	-1%[87.6 µM]	-9%[70.6 µM]	?
CN(C)CCN(C)C(=O)c1ccc2c(c1)NC(C)(COc1ccccc1)CO2 (stereo not given)	i	?	-16%[87.6 µM]	7%[87.6 µM]	-6%[70.6 µM]	89µM*
Cn1ncc2c(C(=O)NCc3cccc(F)c3)cc(-c3ccc(C(F)(F)F)cc3)nc21	/	40µM*	/	/	/	-29%
O=C1CCCCCN1C1CCN(Cc2cccnc2)CC1	i	-18%[172 µM]	-10%[87.6 µM]	-10%[87.6 µM]	0%[70.6 µM]	-15%[138 µM]
CCOc1ccccc1C(=O)N1CCN(c2cc(-c3ccc(F)cc3)[nH]n2)CC1	i	?	1%	-9%	-11%	?
Cn1cccc(C(=O)N2C[C@@H](CN3CCOCC3)C[C@H](CO)C2)c1=O	i	i	-20%	-29%	10%	3%
O=C(NCC1CN(CC2CC2)CC12CN(c1ccccc1)C2)Nc1ccccc1 (stereo not given)	i	?	?	-10%[87.6 µM]	-1%[70.6 µM]	100µM*
COc1ccc(N2CCN(c3nc(C(=O)N4CCC(C)CC4)cs3)CC2)cc1	?	40µM*	21%	-19%	?	40µM*
Cc1ccc(C2=NC3(CCN(C(=O)c4ccccc4C)CC3)ON2)cc1	?	?	-13%	-3%	-12%	-1%
CCCCNC(=O)c1cccc2c1CCN2C(=O)C1CC1	i	3%	9%	3%	-2%	?
COc1ccc(CN2C[C@H]3CN(Cc4c[nH]c5ccccc45)CCN3C2=O)cc1	i	100µM*	-21%[87.6 µM]	-7%[87.6 µM]	-5%[70.6 µM]	?
COc1cccc([S+](=O)([O-])N2CCN(C(=O)c3nc4cccnc4n(-c4ccccc4OC)c3=O)CC2)c1	/	i	9%	4%	/	-9%
CC12C(=O)OC(=O)C1(C)C1CCC2O1 (stereo not given)	/	/	3.5µM*	?	/	/
O=C(c1cn2ccsc2n1)N1CCC2(CCNCC2)CC1	i	-8%	-14%	-11%	1%	-8%
Cc1ccc2c(n1)N(C)[C@H](CO)CCN(Cc1ccc(C(F)(F)F)cc1)C2	i	35µM*	?	?	-11%[70.6 µM]	63µM*
CCOC(=O)C1CCCN(C(=O)c2ccc3nc(-c4ccncc4)oc3c2)C1 (stereo not given)	/	45µM*	-5%	7%	/	?
COc1ccc(C(=O)N2CCC(Oc3ccc(-c4noc(C5CC5)n4)cc3)C2)cn1 (stereo not given)	/	35µM*	2%	-20%	/	?
SMILES	Luciferase inh	HEK cytotox	SNCA expr inhib	SNCA viab count	hNpr1 antagonist	3T3 cytotox
CC1(C)CN(C(=O)CSC23CC4CC(CC(C4)C2)C3)CC1(C)O (stereo not given)	i	-15%	5%	8%	-1%	-9%
O=C1CCN(C(=O)c2cccc3[nH]ccc23)CCCCCCN1	i	-13%	42%	8%	-1%	-14%
O=C(NCc1nnc2n1C(C(=O)NCc1cccnc1)CC2)c1cccnc1 (stereo not given)	/	-7%	36%	9%	/	-13%
O=C1COc2ccc(-c3ccncc3)nc2CN1Cc1ccc(C(F)(F)F)cc1	i	79µM*	?	0%[87.6 µM]	-7%[70.6 µM]	?
COC(=O)CNC(=O)c1cc(-c2cccc(C(F)(F)F)c2)c2cccn2n1	/	?	-15%	-9%	/	?
CC1=C[C@@H](CN2CCN(c3cnccn3)CC2)[C@H](C(C)C)C[C@H]1Cc1nnc(-c2ccc([N+](=O)[O-])cc2)o1	i	?	-11%	-24%	1%	?
O=C(CC1COCCN1C(=O)CCn1ccccc1=O)N1CCCCCC1 (stereo not given)	i	-10%	-8%	-5%	4%	-1%
O=C(NC1CCCN(c2ccc3nnc(-c4ccccc4)n3n2)C1)c1ccccn1 (stereo not given)	/	28µM*	/	/	/	?
COc1cccc(CCC(=O)N2CCCN(c3cc(-c4ccc(Cl)cc4)[nH]n3)CC2)c1	i	?	-15%	-14%	?	35µM*
COc1ccc(CN2C[C@H]3CN(Cc4ccc(Cl)cc4)CCN3C2=O)cc1	i	71µM*	-19%[87.6 µM]	-15%[87.6 µM]	?	?
O=C(O)CCC1CCN(C(=O)c2ccccc2F)CC1	i	12%	-15%	5%	-1%	i
CCN1c2cc(C(=O)Nc3cccc(Cl)c3)ccc2C(=O)N2CCCCCC21 (stereo not given)	i	?	-14%	10%[12.5 µM]	-2%	40µM*
COCCS(=O)(=O)c1ncc(CN2CC[C@@H]3CCCC[C@H]3C2)n1Cc1ccccc1	i	45µM*	-10%	1%	-4%	?
COc1ccc(OC)c(NC(=O)C2CCc3nc(N4CCN(C(C)=O)CC4)sc3C2)c1 (stereo not given)	i	?	7%	-3%	-18%	-26%
